Assay outcomes from PubChem BioAssay.
PrPC TRFRET = inhibitors of human cell surface prion protein PrPC, primary screen, cell-based, TR-FRET | Major prion protein (Homo sapiens), P04156 | TR-FRET read-out | inhibition, % at 13.8 µM | 370,000 tested, 0.43% active; in the data active = inhibition above about 24%
PfHsp40 rescue = rescue of yeast from PfHsp40 toxicity, primary screen, S. cerevisiae, ATP luminescence. S. cerevisiae expressing PfHsp40, growth rescue. 340,000 tested, 0.68% active. growth rescue, % at 12.5 µM; in the data active = growth rescue above about 28%, passing the limit was not always enough;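 note: yeast W303a lacking pdr1 and pdr3 grown in galactose medium; growth measured after three days at 30 °C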
PriA SSB inh = inhibitors of Klebsiella pneumoniae PriA binding to SSB C-terminal tail, primary screen, biochemical, AlphaScreen; AlphaScreen SSBct-PriA binding, biotinylated peptide; inhibition, % at 33 µM; 430,000 tested, 0.6% active; AID 1272365, 2023; in the data active = inhibition mostly above about 37%, no sharp cut-off; inactive = mostly below about 20%
Yp Topo-I inh = Yersinia pestis topoisomerase I inhibitors, primary screen, biochemical, cleavage product accumulation, plate reader, single point. DNA topoisomerase I (Yersinia pestis CO92). Y. pestis Topo-I cleavage product accumulation. activity, % at 10 µM. 360,000 tested, 0.064% active; in the data active = activity above about 50%, passing the limit was not always enough
PrP UTR inh = inhibition of PrP 5' UTR reporter expression; cell-based PrP 5' UTR mRNA reporter, plate reader; 340,000 tested, 0.35% active; inhibition, % (test concentration not listed); in the data active = inhibition above about 52%
BJeLR viability = MLPCN primary cell-based screen for lethality selective to Ras in HRASV12 cells; AID 1554, 2009; inhibition, % (no concentration beside the values); BJeLR (HRASV12) viability, CellTiter-Glo ATP luminescence, 48 h; 300,000 tested, 0.17% active; in the data active = inhibition above about 50%
A number is an active result. Sampled rows, rich in hits. Any-hit rate of the full collection: about 1.7%.

For Cc1ccccc1-c1ccc(N2CCN(C(=O)c3ccccn3)CC2)nn1 the results were PriA SSB inh inactive.
For COC(=O)c1ccc(C(=O)N2CC(Oc3nccs3)C2)cc1 the results were PriA SSB inh inactive.
`Cc1ccc(Cn2c(SCC(=O)Nc3ncn[nH]3)nc3ccccc3c2=O)cc1` gave PriA SSB inh 90.
For CN1CCN(N=Cc2cccc(Cl)c2Cl)CC1 the results were PriA SSB inh inactive.
For Cc1ccc(NC(=O)CNC(=O)N2CC(=O)Nc3ccccc32)cc1F the results were PrPC TRFRET inactive, PfHsp40 rescue inactive, PriA SSB inh inactive, Yp Topo-I inh inactive, PrP UTR inh inactive and BJeLR viability inactive.
CC(C)C(=O)N1CCN(c2ccc([N+](=O)[O-])c(NC(C)c3ccccc3)c2)CC1 (stereo not drawn) was read as PrPC TRFRET inactive, PfHsp40 rescue inactive, PriA SSB inh 48.5, Yp Topo-I inh inactive, PrP UTR inh inactive and BJeLR viability inactive.
Screening CC1C/C(=N/Nc2ccc([N+](=O)[O-])cc2[N+](=O)[O-])CC(C)(C)C1 (stereo not drawn) returned PrPC TRFRET inactive, PfHsp40 rescue inactive, Yp Topo-I inh inactive, PrP UTR inh inactive and BJeLR viability inactive.
Screening CCCOc1ccc2ccccc2c1/C=C1\SC(=O)NC1=O returned PrPC TRFRET inactive, PfHsp40 rescue 504, PriA SSB inh inactive, Yp Topo-I inh inactive, PrP UTR inh inactive and BJeLR viability inactive.
`CCCN1CCCc2cc(CCNC(=O)c3ccccc3C)ccc21` gave PriA SSB inh 59.0.
For COc1ccc(C(C(=O)NC2CCCCC2)N(C(=O)CCl)c2ccc(C)cc2)cc1 (stereo not drawn) the results were PrPC TRFRET inactive, PfHsp40 rescue inactive, PriA SSB inh inactive, Yp Topo-I inh inactive, PrP UTR inh inactive and BJeLR viability 135.2.
CCc1nc(N)nc(N)c1-c1ccc(Cl)cc1 was read as PrPC TRFRET inactive, PfHsp40 rescue inactive, PriA SSB inh inactive, Yp Topo-I inh inactive, PrP UTR inh inactive and BJeLR viability 61.9.
`COC(=O)[C@@H]1C[C@@]2(O)[C@@H](O)[C@@H](O)[C@@H](O)C[C@H]2N1Cc1cc(OC)cc(OC)c1` gave PrPC TRFRET inactive, PfHsp40 rescue inactive, PriA SSB inh 101.1, Yp Topo-I inh inactive, PrP UTR inh inactive and BJeLR viability inactive.
Screening CCCN1CCCc2cc(CCNS(=O)(=O)c3cc(Cl)ccc3OC)ccc21 returned PriA SSB inh 56.
Screening CC(=NNc1nc2ccccc2[nH]1)c1ccc(N2CCOCC2)cc1 returned PriA SSB inh 54.0.
Screening CC1CCN(c2cc(N3CCOCC3)c(F)cc2[N+](=O)[O-])CC1 returned PrPC TRFRET inactive, PfHsp40 rescue inactive, PriA SSB inh 58.3, Yp Topo-I inh inactive, PrP UTR inh inactive and BJeLR viability inactive.
For COc1ccc2c(c1)c1nc(SCCOc3ccc(F)cc3)n(C)c(=O)c1n2C the results were PriA SSB inh inactive.
Screening COc1ccccc1NC(=O)Nc1nnc(CC(=O)Nc2ccccc2C)s1 returned PrPC TRFRET inactive, PfHsp40 rescue inactive, PriA SSB inh inactive, Yp Topo-I inh inactive, PrP UTR inh 76.5 and BJeLR viability inactive.
Screening O=C(C[n+]1cccc(Br)c1)c1ccc(-c2ccccc2)cc1 returned PrPC TRFRET inactive, PfHsp40 rescue 54.3, PriA SSB inh inactive, Yp Topo-I inh inactive, PrP UTR inh inactive and BJeLR viability inactive.
Screening O=C([C@H]1CCc2nc[nH]c2C1)N1CCN(c2ccc(C(F)(F)F)cn2)CC1 returned PriA SSB inh inactive.
For O=c1[nH]c(=O)n([C@H]2C[C@H](O)[C@@H](CO)O2)cc1I the results were PrPC TRFRET inactive, PfHsp40 rescue 75.9, PriA SSB inh inactive, Yp Topo-I inh inactive and PrP UTR inh inactive.
Cc1ccc(CCC(=O)Nc2ncc(Cc3cccc(C(F)(F)F)c3)s2)o1 was read as PriA SSB inh inactive.
`Cn1c(=O)[nH]c(=O)c2c1nc(N1CCCCCC1)n2Cc1cccc2ccccc12` gave PrPC TRFRET inactive, PfHsp40 rescue inactive, PriA SSB inh inactive, Yp Topo-I inh 63.4, PrP UTR inh inactive and BJeLR viability inactive.
`O=C(Nc1nnc(-c2cc3ccccc3o2)o1)c1c(F)cccc1F` gave PriA SSB inh inactive.
Screening c1ccc(CSc2ccc(-c3ccccn3)nn2)cc1 returned PrPC TRFRET inactive, PfHsp40 rescue 112, PriA SSB inh inactive, Yp Topo-I inh inactive, PrP UTR inh inactive and BJeLR viability inactive.
`O=C(NCCn1nc(-c2cccs2)ccc1=O)Nc1ccc(Cl)c(Cl)c1` gave PriA SSB inh inactive.
`CC(C)C(=O)NNS(=O)(=O)c1ccccc1[N+](=O)[O-]` gave PrPC TRFRET inactive, PfHsp40 rescue 55.3, PriA SSB inh inactive, Yp Topo-I inh inactive, PrP UTR inh inactive and BJeLR viability inactive.
`O=C(COc1ccc(Oc2ccccc2)cc1)Nc1ccc(F)cc1` gave PriA SSB inh inactive.
`O=C1C=CC(=O)N1c1ccc2c(c1)Cc1cc(F)ccc1-2` gave PrPC TRFRET inactive, PfHsp40 rescue inactive, PriA SSB inh inactive, Yp Topo-I inh inactive and PrP UTR inh inactive.
Screening Clc1ccc(COC(Cn2ccnc2)c2ccc(Cl)cc2Cl)cc1 (stereo not drawn) returned PrPC TRFRET inactive, PfHsp40 rescue 92.8, PriA SSB inh inactive, Yp Topo-I inh 61.9, PrP UTR inh inactive and BJeLR viability inactive.
`C=CCNc1nc(C(=O)OCC(=O)c2ccc(F)cc2)cs1` gave PrPC TRFRET inactive, PfHsp40 rescue inactive, PriA SSB inh 46, Yp Topo-I inh inactive, PrP UTR inh inactive and BJeLR viability inactive.
COc1ccccc1N1CCN(/N=C/C=C/c2ccccc2[N+](=O)[O-])CC1 was read as PrPC TRFRET inactive, PfHsp40 rescue inactive, PriA SSB inh active, Yp Topo-I inh inactive, PrP UTR inh inactive and BJeLR viability inactive.
`C[C@@]12CCC=C[C@H]1[C@H](c1ccc3ccccc3c1Br)N(Cc1ccccc1)C2=O` gave PrPC TRFRET inactive, PfHsp40 rescue 65, PriA SSB inh inactive, Yp Topo-I inh inactive, PrP UTR inh inactive and BJeLR viability inactive.
Cc1c(Cl)cccc1NC(=O)c1cc(-c2ccc(F)cc2)c[nH]1 was read as PriA SSB inh inactive.
For O=C(CSc1ccc(-c2ccccn2)nn1)Nc1cccc(Cl)c1 the results were PriA SSB inh inactive.
For Cc1c(NC(=O)c2cc3cc([N+](=O)[O-])ccc3oc2=O)c(=O)n(-c2ccccc2)n1C the results were PriA SSB inh inactive.
Screening CN(C)c1ccc(NC(=S)NC23CC4CC(CC(C4)C2)C3)cc1 returned PrPC TRFRET inactive, PfHsp40 rescue inactive, PriA SSB inh 45.1, Yp Topo-I inh inactive, PrP UTR inh inactive and BJeLR viability inactive.
`Oc1cc(F)cc2cccnc12` gave PriA SSB inh inactive.
`Cc1ccccc1NC(=O)Nc1cnc(-n2nc(C)c(C)c2C)nc1` gave PriA SSB inh inactive.
Screening C/C(=N\NC(=O)c1cccc2ccccc12)c1ccccn1 returned PrPC TRFRET inactive, PfHsp40 rescue inactive, Yp Topo-I inh inactive, PrP UTR inh inactive and BJeLR viability 79.
Cc1c(NC(=O)c2ccccc2)cccc1[N+](=O)[O-] was read as PrPC TRFRET inactive, PfHsp40 rescue inactive, PriA SSB inh inactive, Yp Topo-I inh inactive, PrP UTR inh inactive and BJeLR viability inactive.
For O=S(=O)(NCC1CCN(Cc2ccco2)CC1)c1cccs1 the results were PriA SSB inh inactive.
